Screening data: PubChem, National Center for Advancing Translational Sciences (NCATS)
The list is not random: actives were taken first. Their share in the collection is about 19%.
ASM inhibitor: inhibitors of human secretory acid sphingomyelinase; P17405; placental ASM, HMU-PC fluorogenic substrate, 60 min; Potency, µM (highest dose often 57.5 µM), inactives show at the top dose activity change, negative = inhibition, usual class: inhibitors; 340,000 compounds, 0.006% hits; AID 504937; note: potency is the fitted concentration of half-maximal effect
Target sequence (P17405 47-631 limits assumed): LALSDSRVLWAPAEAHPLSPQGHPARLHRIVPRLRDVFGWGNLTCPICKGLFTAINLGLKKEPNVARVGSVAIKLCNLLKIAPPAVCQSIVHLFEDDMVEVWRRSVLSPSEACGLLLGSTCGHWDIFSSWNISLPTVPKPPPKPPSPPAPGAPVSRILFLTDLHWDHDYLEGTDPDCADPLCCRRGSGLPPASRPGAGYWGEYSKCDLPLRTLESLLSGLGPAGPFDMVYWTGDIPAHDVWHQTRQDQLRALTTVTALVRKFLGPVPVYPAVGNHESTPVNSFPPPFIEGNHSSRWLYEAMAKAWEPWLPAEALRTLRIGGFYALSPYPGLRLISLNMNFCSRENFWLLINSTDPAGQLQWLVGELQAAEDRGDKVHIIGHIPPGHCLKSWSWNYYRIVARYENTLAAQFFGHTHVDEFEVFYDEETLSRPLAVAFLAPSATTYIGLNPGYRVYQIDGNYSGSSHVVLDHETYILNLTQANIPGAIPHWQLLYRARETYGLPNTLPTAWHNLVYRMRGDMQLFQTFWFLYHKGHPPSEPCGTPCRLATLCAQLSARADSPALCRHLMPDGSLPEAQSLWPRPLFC
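HMU-PC0 cleavage (9 uM final) by human placental ASM, 60 min at 37 °C following 10 min compound exposure at RT; stopped at pH 10, fluorescence Ex 386/Em 447 nm.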
DT40 TDP1 no CPT: qHTS for Inhibitors of human tyrosyl-DNA phosphodiesterase 1 (TDP1): qHTS in cells in absence of CPT | DT40 Tdp1-/- hTDP1 cells, no CPT, ATP luminescence, 48 h | Potency, µM (titrated, usually from 46.2 µM), for inactives: at the top dose activity change, negative = growth inhibition, hits mostly inhibitors | 420,000 compounds, 15% hits | AID 686978, 2013; note: potency is the fitted concentration of half-maximal effect; % is set by controls: 0 for no effect and ±100 for the full control effect; nearly all actives have a fitted effect of over 55% in size
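Growth of hTDP1-complemented DT40 Tdp1-knockout cells is measured by ATP luminescence after at least 48 hr compound exposure at 37 °C, with DMSO substituting for the 20 nM CPT used in the parallel screen.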
TGFb SMAD3 inh: blocks TGF-b signaling | HepG2 CAGA-GFP TGF-b/SMAD3 reporter, GFP fluorescence, 18 h; TGF-beta stimulated, 500 pg/mL final | Potency, µM (titrated, usually from 46.1 µM), for inactives: at the highest dose activity, negative = inhibition, most hits filed as inhibitors | 410,000 compounds, 1.2% hits; note: potency is the fitted concentration of half-maximal effect; % is set by controls: 0 for no effect and ±100 for the full control effect; nearly all actives have a fitted effect of over 65% in size
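Inhibition was scored as loss of TGF-beta-induced (500 pg/mL final, 18 hours, 37 degrees C) GFP in HEPG2 cells carrying a CAGA-GFP reporter, in DMEM with 1% FBS. Well GFP was summed per cell; Activity was normalised to unstimulated and stimulated DMSO wells, then concentration-response fitting.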
HepG2 tox: kills HepG2 cells in TGF-b inhibitor counter-screen. HepG2 CAGA-GFP viability, ATP luminescence, 18 h. 410,000 compounds, 0.76% hits. Potency, µM (doses to about 46.1 µM), for inactives: at the highest dose activity change, negative = cytotoxicity, hits mostly cytotoxic; note: potency is the fitted concentration of half-maximal effect
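CellTiter-Glo luminescence gave cytotoxicity after 18 hours at 37 degrees C. The cells were HepG2 CAGA-GFP in 1% FBS DMEM, stimulated with 500 pg/mL TGF-beta after compound addition. %Activity was normalised to no-cell wells (complete cell-killing) and DMSO (no toxicity), and curves were fitted and classified.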
DT40 TDP1 CPT: DT40-hTDP1 cell growth loss with CPT; AID 686979; Potency, µM (doses to about 46.2 µM), for the others: at the top dose activity change, negative = growth inhibition, most hits filed as inhibitors; chicken DT40 Tdp1-/-;hTDP1 cells + 20 nM CPT, ATP luminescence, 48 h; 420,000 compounds, 12% hits; note: potency is the fitted concentration of half-maximal effect; % is set by controls: 0 for no effect and ±100 for the full control effect; nearly all actives have a fitted effect of over 55% in size
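Cell growth measured by CellTiter-Glo luminescence after a minimum 48 h, 37 C compound exposure with 20 nM CPT in Tdp1-knockout DT40 cells stably expressing hTDP1, seeded 400/well; qHTS titration format.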
IL-1B inflam inh: inflammasome signaling inhibition, IL-1 beta readout; 360,000 compounds, 4.7% hits; activity change, % at 57.5 µM; AID 743279; THP-1 LPS/ATP IL-1B secretion, AlphaLISA, 16 h; hits give low values; in the data active = activity change below about -50%; inconclusive = mostly about -30% to -49%; note: % is set by controls: 0 for no effect and ±100 for the full control effect
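Secreted IL-1B measured by AlphaLISA bead assay after 16 h compound exposure of THP-1 cells; compounds (final up to 57.5 uM) added 1 h before LPS (250 ng/mL) and ATP (1.25 mM) stimulation; lower signal means less secretion.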
An asterisk follows results filed as active; ? = inconclusive; . = not tested or not shown. Unless noted, calls come from the whole dose curve; as a rule, active = well fitted curve in the direction sought with a large enough effect; inconclusive = small, poorly fitted or top-dose-only effect, or another doubt; inactive = no such curve, though single readings can be large; an effect the other way counts as inactive or inconclusive.

SMILES	ASM inhibitor	DT40 TDP1 no CPT	TGFb SMAD3 inh	HepG2 tox	DT40 TDP1 CPT	IL-1B inflam inh
COc1cc(NC(=O)c2nnn(CC(=O)Nc3ccccc3)c2N)cc(OC)c1	.	-8%	-22%	-25%	6%	.
OC1(c2ccccn2)COc2ccccc2O1 (configuration not stated)	-2%	10%	25%	27%	3%	-14
Cc1cc(C)cc(NC(=O)C2CCCN2S(=O)(=O)c2ccc3c(c2)C(C)(C)C(=O)N3C)c1 (configuration not stated)	3%	?	3%	1%	16µM*	12
Cc1cccc(-n2cc(-c3ccccc3)c3c(NC4CCCC4)ncnc32)c1	.	16µM*	0%	-14%	?	.
N#C/C(C(N)=O)=c1/ccc2c(c1)N1C3=C(CCCC3)CC3CCCCC31N=2 (configuration not stated)	-8%	13µM*	?	-87%	15µM*	-102*
CN(C)C(=O)c1cnc(Sc2ncc(C(F)(F)F)cc2Cl)n1C	4%	8.2µM*	-14%	3%	8.2µM*	35
CCOC(=O)c1cc2c(=O)n3ccccc3nc2n(C)c1=NC(=O)c1c(-c2ccccc2Cl)noc1C	.	-3%	0%	0%	-14%	.
COc1ccc(-c2cc(=O)c3ccccc3o2)cc1	23%	?	?	-65%	?	15
O=C(CSc1ccc(Cl)cc1)Nn1cnnc1	2%	?	-1%	-1%	18µM*	-5
Cc1ccc(NC(=O)NCc2ccc3c(c2)OCO3)cc1C	3%	-23%	?	-13%	5%	-63*
CN(CC(=O)Nc1cccc(S(=O)(=O)N2CCCC2)c1)CC(=O)Nc1ccc(F)c(F)c1F	-2%	?	-2%	0%	?	14
Cc1ccc(-n2cc(S(=O)(=O)c3ccc(C)cc3)[nH]c2=O)cc1	2%	-9%	?	3.2µM*	-9%	4
Cc1ccc(S(=O)(=O)N(CCC#N)C2CCCCC2)c2nsnc12	1%	18µM*	-9%	4%	16µM*	0
Cc1nc(SCC(=O)N2CCN(C(=O)c3cccs3)CC2)c2c(C)c(C)sc2n1	-2%	16µM*	-12%	-39%	26µM*	-4
COC(=O)c1c(N2C(=O)CC(Sc3ccccc3C(=O)O)C2=O)sc2c1CCCC2 (configuration not stated)	4%	7.3µM*	13%	1%	?	13
COC(=O)CSc1nnc(-c2ccco2)n1Cc1ccco1	-2%	9%	-6%	0%	-15%	31
Cc1cccc(C)c1Nc1nnc(SCC(=O)NCc2ccco2)s1	-1%	-24%	2%	-3%	-29%	21
C=CCn1c(CCC(=O)O)ccc1-c1ccc(OC)cc1	73%	-9%	0%	-9%	-3%	17
COc1cccc(CNc2nc3cc(-c4cccc(C(F)(F)F)c4)sc3c(=O)n2C)c1OC	.	?	2%	-16%	?	-4
O=C(NCCn1cc(SCc2ccc(Cl)cc2)c2ccccc21)c1cccs1	.	?	?	-29%	?	.
CCCn1c(=O)c2sccc2n2c(CCCC(=O)Nc3cccc(CC)c3)nnc12	.	?	?	-21%	23µM*	.
O=C(N/N=C/C(Br)=C\c1ccccc1)c1ccco1	-2%	9.2µM*	7%	-22%	6.5µM*	?
Cc1cccc(N(C(=O)Cn2nnc3ccccc32)C(C(=O)NC(C)(C)C)c2ccsc2)c1C (configuration not stated)	-2%	16µM*	-14%	-8%	?	-13
CCCNC(=O)c1ccc(N2CCC3(CC2)CC(c2ccccc2)=NO3)c(NC(=O)c2ccco2)c1	?	16µM*	-8%	-16%	18µM*	-15
Cc1cc(C)c(S(=O)(=O)N2CCCCC2)cc1N(C)S(=O)(=O)c1ccc(Cl)cc1	-2%	16µM*	3%	1%	23µM*	?
SMILES	ASM inhibitor	DT40 TDP1 no CPT	TGFb SMAD3 inh	HepG2 tox	DT40 TDP1 CPT	IL-1B inflam inh
Cc1ccc2oc(=O)c3cnn(CC(=O)N4CCN(c5ccccc5)CC4)c3c2c1	-13%	10µM*	-8%	7%	?	1
Oc1ccc(/C=N/Nc2cc(N3CCCC3)nc(N3CCCC3)n2)cc1	-3%	?	-4%	-29%	?	-101*
NC(=O)C1CCN(C(=O)N2c3ccccc3Sc3ccccc32)CC1	2%	-28%	-17%	-41%	-12%	?
CS(=O)(=O)c1ncc(N(Cc2ccco2)Cc2cccs2)c(C(=O)Nc2ccccc2F)n1	.	21µM*	?	7%	?	.
Cc1cc(F)ccc1NC(=O)c1sc2nc(-c3cccs3)ccc2c1N	.	?	-41%	-44%	?	.
O=C(Cn1nnc2ccccc2c1=O)Nc1cccc(S(=O)(=O)N2CCOCC2)c1	0%	-4%	-1%	14%	-21%	1
O=C(CSCc1ccccc1)Nc1cccc(F)c1	5%	?	-2%	1%	7.3µM*	9
CCCCOc1cccc(OCC(=O)Nc2nc3ccccc3[nH]2)c1	10%	?	14µM*	13µM*	21µM*	1
Cc1ccc(CNC(=O)[C@H]2O[C@@H](n3ccc(N)nc3=O)[C@H](O)[C@@H]2O)o1	.	-4%	0%	2%	-6%	6
CCOC(=O)Cn1nnnc1CN(Cc1cccs1)Cc1cc2cc(C)ccc2[nH]c1=O	-4%	?	?	-57%	?	6
